Results published in PubChem BioAssay (Tox21).
Records with an inconclusive call do not appear. The source made the active and inactive calls. Unless noted, the call rests on the fitted dose curve; in most records, active means well fitted curve in the direction sought with a large enough effect in the repeat runs; inconclusive means weak or mixed curves; inactive means no such curve, though single readings can be large; an effect the other way counts as inactive or inconclusive.

What was measured:
[1] = qHTS assay to identify small molecule agonists of the peroxisome proliferator-activated receptor delta (PPARd) signaling pathway - cell viability counter screen (AID 743211); further: nearly all actives have a fitted effect of over 55% in size
Outline: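 Read-out: CellTiter-Glo luminescence, 30 min RT, measured in the same wells as the beta-lactamase reporter. Cells: GeneBLAzer PPAR delta UAS-bla HEK293H, 3000 cells/well, compound exposure 17 h at 37C.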

[2] = molecular target: Peroxisome proliferator-activated receptor delta (Homo sapiens) (UniProt Q03181); test: qHTS assay to identify small molecule agonists of the peroxisome proliferator-activated receptor delta (PPARd) signaling pathway (AID 743212; calls by dose curve)
Outline: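 Beta-lactamase reporter readout: a ratiometric FRET signal from the LiveBLAzer substrate after 2 h at room temperature. Compound exposure at 37 °C in PPARδ-bla HEK293H cells driven by an upstream activator sequence.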

[3] = molecular target: Peroxisome proliferator-activated receptor delta (Homo sapiens) (UniProt Q03181); test: qHTS assay to identify small molecule antagonists of the peroxisome proliferator-activated receptor delta (PPARd) signaling pathway (AID 743215; active means well fitted inhibition curve with a large enough effect in the signal ratio in the repeat runs, not every such curve was filed as active; the % refers to the signal ratio; further: potency means the concentration at half of the fitted maximal effect; on ratio activity, negative = inhibition: series mostly up to about 62 µM)
Outline: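 Here, a reporter line (HEK293H, beta-lactamase under a UAS) measures PPARd signaling. Compounds are tested against agonist L165041 at 300 nM final concentration over 17 h at 37 C, with fluorescence read after substrate.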

[4] = qHTS assay to identify small molecule agonists of the farnesoid-X-receptor (FXR) signaling pathway - cell viability counter screen (AID 743218); further: nearly all actives have a fitted effect of over 45% in size
Outline: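 Quantitative HTS counter screen measuring ATP-based viability via CellTiter-Glo luminescence in HEK 293T cells carrying a UAS-driven beta-lactamase reporter, after 16 h compound exposure at 37 C.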

[5] = qHTS assay to identify small molecule antagonists of the farnesoid-X-receptor (FXR) signaling pathway - cell viability counter screen (AID 743221; active means well fitted cell-killing curve with a large enough effect in the repeat runs, not every such curve was filed as active; further: nearly all actives have a fitted effect of over 50% in size)
Outline: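 HEK 293T FXR-bla cells, 5 h pre-incubation; compound + CDCA 50 uM final, 16 h, 37 C; beta-lactamase FRET read first, then CellTiter-Glo luminescence, 30 min RT.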

[6] = molecular target: Vitamin D3 receptor (Homo sapiens) (UniProt P11473); test: qHTS assay to identify small molecule agonists of the vitamin D receptor (VDR) signaling pathway (AID 743222; calls by dose curve)
Outline: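 Tox21 cell reporter format: VDR-bla line, 16 h compound exposure in 5% CO2 at 37C, then fluorescence intensity after 2 h with LiveBLAzer B/G FRET substrate.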

[7] = molecular target: Vitamin D3 receptor (Homo sapiens) (UniProt P11473); test: qHTS assay to identify small molecule antagonists of the vitamin D receptor (VDR) signaling pathway (AID 743223; active means well fitted inhibition curve with a large enough effect in the signal ratio in the repeat runs, not every such curve was filed as active; the % refers to the signal ratio)
Outline: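 Beta-lactamase reporter read-out: FRET substrate fluorescence after 2 h at room temperature, following 16 h exposure of VDR-bla cells to test compound plus 3 nM (final) 1alpha,25-dihydroxyvitamin D3 agonist at 37C.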

[8] = molecular target: Bile acid receptor (Homo sapiens) (UniProt Q96RI1); test: qHTS assay to identify small molecule antagonists of the farnesoid-X-receptor (FXR) signaling pathway (AID 743217; active means well fitted inhibition curve with a large enough effect in the signal ratio in the repeat runs, not every such curve was filed as active; the % refers to the signal ratio)
Outline: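 Test compounds are pin-transferred onto FXR-bla HEK 293T cells, then chenodeoxycholic acid is added at 50 uM final. After 16 h at 37 °C, LiveBLAzer B/G substrate is applied for 2 h at room temperature and fluorescence read.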

[9] = molecular target: Bile acid receptor (Homo sapiens) (UniProt Q96RI1); test: qHTS assay to identify small molecule agonists of the farnesoid-X-receptor (FXR) signaling pathway (AID 743220; active means well fitted activation curve with a large enough effect in the signal ratio in the repeat runs, not every such curve was filed as active; the % refers to the signal ratio)
Outline: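 FXR-UAS-bla HEK 293T cells carrying a UAS-driven beta-lactamase reporter were plated for 5 h at 37C/5% CO2, then exposed to DMSO-dissolved Tox21 10K compounds for 16 h at 37C. A LiveBLAzer B/G FRET substrate was loaded for 2 h at room temperature before fluorescence reading.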

[10] = qHTS assay to identify small molecule antagonists of the peroxisome proliferator-activated receptor delta (PPARd) signaling pathway - cell viability counter screen (AID 743213); further: nearly all actives have a fitted effect of over 50% in size
Outline: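 Agonist-stimulated (L165041, 300 nM final) HEK293H PPARd UAS-bla cells are exposed to compounds for 17 h at 37 C, and ATP-based luminescence (CellTiter-Glo) from the same wells reports cytotoxicity.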
On the % scale 0 is the no-effect control and ±100 the full control effect.

Chain of Peroxisome proliferator-activated receptor delta (Homo sapiens) (Q03181 whole entry, looked up): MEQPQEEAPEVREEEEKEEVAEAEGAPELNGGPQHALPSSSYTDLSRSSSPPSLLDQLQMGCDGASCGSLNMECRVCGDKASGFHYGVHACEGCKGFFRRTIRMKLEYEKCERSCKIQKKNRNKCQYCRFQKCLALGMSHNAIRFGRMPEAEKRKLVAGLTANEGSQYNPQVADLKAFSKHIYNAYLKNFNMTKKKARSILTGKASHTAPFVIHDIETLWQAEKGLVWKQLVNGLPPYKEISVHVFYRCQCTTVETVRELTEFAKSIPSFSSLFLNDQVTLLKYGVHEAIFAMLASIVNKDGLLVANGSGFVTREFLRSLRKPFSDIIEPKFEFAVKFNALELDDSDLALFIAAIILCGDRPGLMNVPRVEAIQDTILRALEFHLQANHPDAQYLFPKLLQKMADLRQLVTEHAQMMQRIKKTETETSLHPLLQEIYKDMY
Chain of Bile acid receptor (Homo sapiens) (Q96RI1 whole entry, looked up): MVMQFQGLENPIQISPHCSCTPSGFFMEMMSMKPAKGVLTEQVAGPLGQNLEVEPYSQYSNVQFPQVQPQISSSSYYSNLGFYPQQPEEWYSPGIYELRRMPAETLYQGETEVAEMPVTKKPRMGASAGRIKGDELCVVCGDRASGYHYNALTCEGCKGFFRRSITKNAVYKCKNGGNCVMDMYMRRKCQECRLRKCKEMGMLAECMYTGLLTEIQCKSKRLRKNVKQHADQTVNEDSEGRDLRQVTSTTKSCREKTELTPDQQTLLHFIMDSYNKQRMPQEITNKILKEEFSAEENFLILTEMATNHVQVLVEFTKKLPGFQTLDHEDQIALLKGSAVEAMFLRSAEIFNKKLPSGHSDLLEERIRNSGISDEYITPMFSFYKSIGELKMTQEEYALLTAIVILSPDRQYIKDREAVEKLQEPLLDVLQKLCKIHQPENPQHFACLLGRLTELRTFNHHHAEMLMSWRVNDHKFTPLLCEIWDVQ
Chain of Vitamin D3 receptor (Homo sapiens) (P11473 whole entry, looked up): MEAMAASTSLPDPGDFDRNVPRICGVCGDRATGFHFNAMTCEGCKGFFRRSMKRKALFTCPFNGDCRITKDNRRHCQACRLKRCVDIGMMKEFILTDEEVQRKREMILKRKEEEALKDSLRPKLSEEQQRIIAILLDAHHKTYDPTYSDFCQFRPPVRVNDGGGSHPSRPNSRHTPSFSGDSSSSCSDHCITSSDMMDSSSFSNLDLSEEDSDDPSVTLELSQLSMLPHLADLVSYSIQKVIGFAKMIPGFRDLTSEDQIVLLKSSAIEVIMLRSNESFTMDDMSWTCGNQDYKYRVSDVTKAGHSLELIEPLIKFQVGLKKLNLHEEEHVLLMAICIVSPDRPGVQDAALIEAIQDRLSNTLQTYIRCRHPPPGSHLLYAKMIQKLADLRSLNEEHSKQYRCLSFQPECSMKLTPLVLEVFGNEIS

CCOC(=O)[C@H](CCc1ccccc1)N[C@@H](C)C(=O)N1[C@H](C(=O)O)C[C@@H]2CCC[C@@H]21
inactive: Potency [1] | outcome [2] | Potency [3] | Potency [4] | Potency [5] | outcome [6] | outcome [7]

N[C@@H](C(=O)N[C@@H]1C(=O)N2C(C(=O)O)=C(Cl)CS[C@H]12)c1ccccc1
inactive: activity change, negative = cytotoxicity [1] 12.6% [at 13.2 µM] | activation [2] 0.732% [at 13.2 µM] | ratio activity, negative = inhibition [3] 0.0649% [at 13.7 µM] | activity change, negative = inhibition [8] -0.0054% [at 13.2 µM] | viability change, negative = cytotoxic [4] 3.28% [at 13.2 µM] | activation [9] 0.369% [at 13.2 µM] | activity change, negative = cytotoxicity [5] 6.46% [at 13.2 µM] | activation [6] 4.64% [at 13.4 µM] | activity change, negative = inhibition [7] 2.28% [at 6.95 µM]

OC1CCCCC1c1ccccc1 (centres undefined)
inactive: Potency [1] | outcome [2] | Potency [3] | Potency [4] | Potency [5] | outcome [6] | outcome [7]

CCCCNC(=O)NCCCC
inactive: Potency [1] | outcome [2] | Potency [3] | Potency [4] | Potency [5] | outcome [6] | outcome [7]

CCCCCCCCCCCCN(CCCCCCCCCCCC)CCCCCCCCCCCC
inactive: Potency [1] | outcome [2] | Potency [3] | Potency [4] | outcome [6] | outcome [7]

CCCN1CCCC[C@H]1C(=O)Nc1c(C)cccc1C
inactive: Potency [1] | outcome [2] | Potency [3] | outcome [8] | Potency [4] | outcome [9] | outcome [7]

FC1(F)C(F)(F)C(F)(F)C2(F)C(F)(F)C(F)(F)C(F)(F)C(F)(F)C2(F)C1(F)F (centres undefined)
inactive: Potency [1] | outcome [2] | Potency [3] | outcome [8] | Potency [4] | outcome [9] | outcome [6]

OC(CCN1CCCCC1)(c1ccccc1)C1CC2C=CC1C2 (centres undefined)
inactive: Potency [1] | outcome [2] | Potency [3] | outcome [8] | Potency [4] | outcome [9] | Potency [5] | outcome [6] | outcome [7]

COC(C)(C)CCCC(C)CC=O (centres undefined)
inactive: Potency [1] | outcome [2] | Potency [3] | outcome [8] | Potency [4] | outcome [9] | Potency [5] | outcome [6] | outcome [7]

NC(=O)c1cn(Cc2c(F)cccc2F)nn1
inactive: Potency [1] | outcome [2] | Potency [3] | outcome [8] | Potency [4] | outcome [9] | Potency [5] | outcome [6] | outcome [7]

CC(=O)Nc1c(I)cc(I)c(C(=O)O)c1I
inactive: Potency [1] | outcome [2] | Potency [3] | Potency [4] | Potency [5] | outcome [6] | outcome [7]

NC(=O)COCCN1CCN(C(c2ccccc2)c2ccc(Cl)cc2)CC1 (centres undefined)
inactive: Potency [1] | outcome [2] | Potency [3] | Potency [4] | Potency [5] | outcome [7]

O=C(O)CNC(=O)c1ccc([N+](=O)[O-])cc1
inactive: Potency [1] | outcome [2] | Potency [3] | outcome [8] | Potency [4] | outcome [9] | Potency [5] | outcome [6]

C=COCC1CCC(CO)CC1 (centres undefined)
inactive: Potency [1] | outcome [2] | Potency [3] | outcome [8] | Potency [4] | outcome [9] | Potency [5] | outcome [6] | outcome [7]

CC(C)(c1ccc(O)cc1)c1ccc(O)cc1
active: Potency [3] 24.3 µM
inactive: Potency [1] | outcome [2] | Potency [4] | Potency [5]

CC(C)(C)NCCNC(C)(C)C
inactive: Potency [1] | outcome [2] | Potency [3] | outcome [8] | Potency [4] | outcome [9] | Potency [5] | outcome [6]

O=C(O)c1ccccc1OP(=O)(O)O
inactive: Potency [1] | outcome [2] | Potency [3] | Potency [4] | outcome [6] | outcome [7]

NS(=O)(=O)c1cc2c(cc1Cl)NC(C1CC3C=CC1C3)NS2(=O)=O (centres undefined)
inactive: Potency [1] | outcome [2] | Potency [3] | Potency [4] | outcome [6] | outcome [7]

NC(=O)c1ccc(N)cc1
inactive: Potency [1] | Potency [10] | outcome [8] | Potency [4] | outcome [9] | Potency [5] | outcome [6] | outcome [7]

COC(=O)[C@@H](N)Cc1ccc(O)c(O)c1
inactive: Potency [1] | Potency [10] | Potency [4] | Potency [5]

OCCOc1ccc(OCCO)cc1
inactive: Potency [1] | Potency [10] | outcome [8] | Potency [4] | Potency [5] | outcome [6] | outcome [7]

COc1ccc2c(c1)CCCC2=O
inactive: Potency [1] | Potency [10] | outcome [8] | Potency [4] | outcome [9] | Potency [5] | outcome [6] | outcome [7]

CCc1cccc2c(CCO)c[nH]c12
inactive: Potency [1] | Potency [10] | Potency [3] | Potency [4] | Potency [5] | outcome [6] | outcome [7]

CC1(C)CO[C@@H](CC(=O)O)CN1
inactive: Potency [1] | outcome [2] | Potency [3] | outcome [6] | outcome [7]

CN1CCCC1
inactive: Potency [1] | Potency [10] | outcome [8] | Potency [4] | outcome [9] | Potency [5] | outcome [6]

N[C@H](C(=O)O)c1ccc(O)cc1
inactive: Potency [1] | outcome [2] | Potency [3] | Potency [4] | outcome [6] | outcome [7]
